Results filed as inconclusive are left out. Calls of active or inactive are those of the source. Unless noted, the call rests on the fitted dose curve.
Columns and labels:
[1] = Nuclear factor erythroid 2-related factor 2/antioxidant responsive element (Nrf2/ARE) small molecule agonists: qHTS cell viability counter screen in human keratinocytes (AID 1919968; active means well fitted curve in the direction sought with a large enough effect in the repeat runs; an effect the other way counts as inactive or inconclusive; further: nearly all actives have a fitted effect of over 55% in size; further: potency means the concentration at half of the fitted maximal effect)
Method in brief: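 Viability counter-screen: KeratinoSens reporter cells, DMSO-delivered compounds, 23 h at 37 C, CellTiter-Fluor fluorescence.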

[2] = Nuclear factor erythroid 2-related factor 2/antioxidant responsive element (Nrf2/ARE) small molecule agonists: luciferase reporter gene qHTS assay in human keratinocytes (AID 1919969); further: nearly all actives have a fitted effect of over 35% in size
[3] = biological target: Gonadotropin-releasing hormone receptor (Homo sapiens) (UniProt P30968); test: Human gonadotropin-releasing hormone receptor (GnRHR) small molecule agonists, calcium flux assay in GnRHR-HEK293 cells (AID 1920063); further: nearly all actives have a fitted effect of over 35% in size
Chain of Gonadotropin-releasing hormone receptor (Homo sapiens) (P30968 whole entry, looked up): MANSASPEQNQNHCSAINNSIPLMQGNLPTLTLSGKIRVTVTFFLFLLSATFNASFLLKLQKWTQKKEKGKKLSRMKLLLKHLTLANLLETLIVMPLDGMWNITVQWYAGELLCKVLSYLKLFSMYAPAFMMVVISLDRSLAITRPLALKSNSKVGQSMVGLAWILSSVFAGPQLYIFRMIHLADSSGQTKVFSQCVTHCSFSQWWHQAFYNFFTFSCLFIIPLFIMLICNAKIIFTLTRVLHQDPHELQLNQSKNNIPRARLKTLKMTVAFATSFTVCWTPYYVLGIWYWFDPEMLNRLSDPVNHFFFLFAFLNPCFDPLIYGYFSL
Method in brief: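 Tox21-format agonist screen using human GnRHR-expressing HEK293 cells and a fluorescent calcium dye; kinetic 3-min fluorescence reading after compound addition, 15-point concentration series run in triplicate.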

[4] = biological target: KiSS-1 receptor (Homo sapiens) (UniProt Q969F8); test: Human kisspeptin (KISS1R) small molecule agonists, calcium flux assay in KISS1R-HEK293 cells (AID 1920064; active means well fitted curve in the direction sought with a large enough effect in the repeat runs; an effect the other way counts as inactive or inconclusive)
Chain of KiSS-1 receptor (Homo sapiens) (Q969F8 whole entry, looked up): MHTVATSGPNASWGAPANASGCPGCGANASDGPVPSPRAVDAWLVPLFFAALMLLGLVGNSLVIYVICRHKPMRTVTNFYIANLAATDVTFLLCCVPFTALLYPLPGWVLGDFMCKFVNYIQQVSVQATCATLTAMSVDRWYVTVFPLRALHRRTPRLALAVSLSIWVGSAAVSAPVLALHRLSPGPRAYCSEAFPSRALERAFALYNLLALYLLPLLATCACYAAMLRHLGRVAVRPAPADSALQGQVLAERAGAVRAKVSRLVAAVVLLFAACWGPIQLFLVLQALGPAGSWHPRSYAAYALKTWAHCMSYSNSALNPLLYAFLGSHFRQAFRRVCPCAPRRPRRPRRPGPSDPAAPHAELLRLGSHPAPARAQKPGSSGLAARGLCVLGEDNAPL
Method in brief: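 Intracellular calcium mobilization in KISS1R-HEK293 cells was recorded by fluorescence (Ex/Em 480/540) for 3 min following compound addition to cells pre-loaded 1 h with calcium dye.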

[5] = G protein-coupled receptor (GPCR) small molecule agonists, calcium flux assay: HEK293 wild type cell line counter screen (AID 1920065)
Method in brief: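 In this agonist-mode screen, ATP is the positive control and DMSO the vehicle. Cells grow 18 h before a 1 h dye incubation at 37 C; signal is taken at Ex/Em 480/540 over 3 min.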

[6] = p53 small molecule agonists, cell-based qHTS assay with human liver microsomes (AID 1963577);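 further: p53 response element beta-lactamase reporter cells with liver microsomes plus NADPH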
Method in brief: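 Reporter activation was measured by LiveBLAzer fluorescence intensity in p53RE-bla cells, which had been exposed to compounds for 16 h at 37 C alongside 0.5 mg/mL human liver microsomes and 0.5 mg/mL NADPH (final concentrations).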

[7] = p53 small molecule agonists, cell-based qHTS assay with rat liver microsomes (AID 1963578)
Method in brief: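 Compound in DMSO added to p53RE-bla cells 5 h post-plating; rat microsomes/NADPH 0.5 mg/mL final; 16 h, 37 C; LiveBLAzer 2 h RT.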

[8] = p53 small molecule agonists, cell-based qHTS assay with human liver microsomes: qHTS cell viability counter screen (AID 1963579); further: nearly all actives have a fitted effect of over 45% in size
Method in brief: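 HLM-supplemented (0.5 mg/mL final) and NADPH-supplemented (0.5 mg/mL final) p53RE-bla cultures, 4,000 cells per well, were dosed with compounds in DMSO for 16 h at 37 C; luminescent ATP detection (CellTiter-Glo, 30 min, room temperature) quantified surviving cells.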

[9] = p53 small molecule agonists, cell-based qHTS assay with rat liver microsomes: qHTS cell viability counter screen (AID 1963580); further: nearly all actives have a fitted effect of over 45% in size
Method in brief: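 HCT-116 p53RE-bla, 4,000 cells/well, 5 h pre-incubation; cpd + rat liver microsomes 0.5 mg/mL + NADPH 0.5 mg/mL (final); 16 h, 37 C; CellTiter-Glo, 30 min RT; luminescence.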

[10] = p53 small molecule agonists, cell-based qHTS assay (AID 1963582; active means well fitted activation curve with a large enough effect in the signal ratio in the repeat runs, not every such curve was filed as active; the % refers to the signal ratio)
Method in brief: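 Agonist activity was scored from beta-lactamase FRET fluorescence in p53RE-bla cells treated 16 h at 37 C with compounds in DMSO, substrate incubation being 2 h at room temperature.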

[11] = biological target: 5-hydroxytryptamine receptor 2A (Homo sapiens) (UniProt P28223); test: 5-hydroxytryptamine receptor 2A (HTR2A) small molecule antagonists, cell-based qHTS assay (AID 1963586); further: nearly all actives have a fitted effect of over 45% in size
Chain of 5-hydroxytryptamine receptor 2A (Homo sapiens) (P28223 whole entry, looked up): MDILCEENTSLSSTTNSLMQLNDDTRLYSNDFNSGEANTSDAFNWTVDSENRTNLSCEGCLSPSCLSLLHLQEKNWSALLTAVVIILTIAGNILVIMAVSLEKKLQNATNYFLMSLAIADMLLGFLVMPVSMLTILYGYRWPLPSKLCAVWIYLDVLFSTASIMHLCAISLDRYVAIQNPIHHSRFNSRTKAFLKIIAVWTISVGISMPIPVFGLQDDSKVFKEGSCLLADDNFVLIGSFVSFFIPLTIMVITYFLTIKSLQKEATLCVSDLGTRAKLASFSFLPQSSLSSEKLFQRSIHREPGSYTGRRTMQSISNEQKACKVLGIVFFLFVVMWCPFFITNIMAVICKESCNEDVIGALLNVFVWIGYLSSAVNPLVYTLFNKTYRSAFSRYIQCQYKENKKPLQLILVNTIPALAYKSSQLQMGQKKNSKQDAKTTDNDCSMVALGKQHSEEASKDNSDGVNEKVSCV
Method in brief: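 Antagonist-mode intracellular calcium assay: DOI (4 nM) added after 5 min compound pre-incubation at room temperature to dye-loaded HTR2A-CHO cells. Fluorescence followed for 3 min, sampled every second.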

[12] = biological target: 5-hydroxytryptamine receptor 2A (Homo sapiens) (UniProt P28223); test: 5-hydroxytryptamine receptor 2A (HTR2A) small molecule agonists, cell-based qHTS assay (AID 1963587); further: nearly all actives have a fitted effect of over 30% in size
Method in brief: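 Kinetic calcium-flux fluorescence (2 min, 1 sec intervals) after compound addition in agonist mode. HTR2A-CHO cells were cultured 18 h, then dye-loaded 1 h at 37 C.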

[13] = biological target: Muscarinic acetylcholine receptor M1 (Homo sapiens) (UniProt P11229); test: Cholinergic receptor muscarinic 1 (CHRM1) small molecule antagonists, cell-based qHTS assay (AID 1963588); further: nearly all actives have a fitted effect of over 40% in size
Chain of Muscarinic acetylcholine receptor M1 (Homo sapiens) (P11229 whole entry, looked up): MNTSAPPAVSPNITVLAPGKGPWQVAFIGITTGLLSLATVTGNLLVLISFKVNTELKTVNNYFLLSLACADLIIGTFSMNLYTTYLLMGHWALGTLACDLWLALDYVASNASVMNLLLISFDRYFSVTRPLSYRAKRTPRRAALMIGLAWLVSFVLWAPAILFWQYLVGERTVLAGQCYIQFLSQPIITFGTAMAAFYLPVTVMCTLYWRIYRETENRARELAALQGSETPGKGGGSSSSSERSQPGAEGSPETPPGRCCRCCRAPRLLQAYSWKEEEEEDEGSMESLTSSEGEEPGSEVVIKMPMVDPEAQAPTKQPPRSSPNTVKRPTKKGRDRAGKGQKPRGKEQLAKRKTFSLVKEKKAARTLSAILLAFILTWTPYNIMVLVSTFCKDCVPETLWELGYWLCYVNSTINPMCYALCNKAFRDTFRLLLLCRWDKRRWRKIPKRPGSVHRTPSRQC
Method in brief: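 CHRM1-CHO calcium-flux assay, antagonist mode. Cells were seeded 18 h, dye-loaded 1 h at 37 C and given compound for 5 min at RT, then acetylcholine was added at 50nM. FDSS fluorescence was read 3 min; 15 concentrations, three runs.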

[14] = biological target: Muscarinic acetylcholine receptor M1 (Homo sapiens) (UniProt P11229); test: Cholinergic receptor muscarinic 1 (CHRM1) small molecule agonists, cell-based qHTS assay (AID 1963589); further: nearly all actives have a fitted effect of over 35% in size
Method in brief: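 Stable CHRM1-CHO cells (human receptor) were incubated 18 h, dye-loaded for 1 h at 37 C and exposed to test compounds for agonist activity, with calcium-dependent fluorescence followed kinetically.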

[15] = cAMP Responsive Elements (CRE) small molecule agonists, cell-based qHTS assay (AID 1963590)
Method in brief: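 FRET-based beta-lactamase readout (LiveBLAzer B/G, 2 h RT) quantified CRE activation in HEK 293T CRE-bla cells after 3 h treatment with DMSO-dissolved compounds.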

[16] = cAMP Responsive Elements (CRE) small molecule antagonists, cell-based qHTS assay (AID 1963591; active means well fitted inhibition curve with a large enough effect in the signal ratio in the repeat runs, not every such curve was filed as active; the % refers to the signal ratio)
Method in brief: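 qHTS in CRE-bla HEK 293T cells: compound in DMSO, then 0.25 uM NKH477 (final), 3 h at 37 °C/5% CO2; beta-lactamase FRET read-out after 2 h substrate incubation.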

[17] = biological target: Beta-2 adrenergic receptor (Homo sapiens) (UniProt P07550); test: Adrenergic beta2 receptor (ADRB2) small molecule antagonists, cell-based qHTS assay (AID 1963592); further: series mostly up to about 92 µM; nearly all actives have a fitted effect of over 50% in size
Chain of Beta-2 adrenergic receptor (Homo sapiens) (P07550 whole entry, looked up): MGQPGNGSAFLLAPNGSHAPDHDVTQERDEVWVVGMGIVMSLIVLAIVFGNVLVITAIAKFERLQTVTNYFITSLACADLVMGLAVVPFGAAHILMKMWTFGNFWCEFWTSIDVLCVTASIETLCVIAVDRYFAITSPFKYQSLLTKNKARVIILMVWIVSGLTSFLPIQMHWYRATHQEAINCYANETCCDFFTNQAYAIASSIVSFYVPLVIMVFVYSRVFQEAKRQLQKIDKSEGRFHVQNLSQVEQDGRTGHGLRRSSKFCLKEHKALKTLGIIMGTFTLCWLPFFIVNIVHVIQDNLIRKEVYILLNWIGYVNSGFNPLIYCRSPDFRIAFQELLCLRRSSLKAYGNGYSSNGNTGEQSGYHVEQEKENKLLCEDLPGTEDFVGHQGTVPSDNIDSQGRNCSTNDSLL
Method in brief: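 Cells (CHO, stable ADRB2 overexpression) incubated 18-20hr at 37C; compounds added from DMSO; agonist mix (1nM isoproterenol, 100uM IBMX, 25uM Ro-20-1724) added; 0.5hr RT; d2-cAMP and anti-cAMP-cryptate added; 1hr RT; 665/615 nm read.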

[18] = biological target: D(2) dopamine receptor (Homo sapiens) (UniProt P14416); test: Dopamine D2 receptor (DRD2) small molecule agonists, cell-based qHTS assay (AID 1963594); further: nearly all actives have a fitted effect of over 35% in size
Chain of D(2) dopamine receptor (Homo sapiens) (P14416 whole entry, looked up): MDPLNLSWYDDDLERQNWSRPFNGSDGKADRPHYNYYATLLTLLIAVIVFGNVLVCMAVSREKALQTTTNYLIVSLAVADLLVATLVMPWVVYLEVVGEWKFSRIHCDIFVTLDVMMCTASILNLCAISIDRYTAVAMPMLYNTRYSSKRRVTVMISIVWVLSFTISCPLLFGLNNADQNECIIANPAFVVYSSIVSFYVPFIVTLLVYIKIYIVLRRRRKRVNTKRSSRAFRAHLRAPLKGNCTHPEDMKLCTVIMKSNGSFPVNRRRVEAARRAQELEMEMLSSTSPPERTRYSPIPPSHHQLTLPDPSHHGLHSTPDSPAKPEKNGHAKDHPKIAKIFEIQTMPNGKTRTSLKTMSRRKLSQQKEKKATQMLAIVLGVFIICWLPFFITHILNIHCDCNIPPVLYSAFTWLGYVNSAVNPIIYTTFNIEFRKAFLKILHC
Method in brief: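 cAMP accumulation in DRD2-HEK293 cells measured by HTRF after 1 h detection; compounds added 10 min before NKH477 (200nM […]) forskolin-analogue stimulation, 30 min at room temperature, with Ro20-1724 present at 0.1 mM final.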

[19] = biological target: D(2) dopamine receptor (Homo sapiens) (UniProt P14416); test: Dopamine D2 receptor (DRD2) small molecule antagonists, cell-based qHTS assay (AID 1963595; active means well fitted inhibition curve with a large enough effect in the signal ratio in the repeat runs, with a control signal flat; the % refers to the signal ratio)
Method in brief: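 Stable D2 receptor HEK293 line, 24 h after seeding. Compound preincubated 10 min, then quinpirole (12 nM) with forskolin analogue NKH477 (200 nM), 30 min, room temperature. Detection by time-resolved FRET of cAMP.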

[20] = p53 small molecule agonists, cell-based qHTS assay: qHTS cell viability counter screen (AID 1963581); further: nearly all actives have a fitted effect of over 45% in size
Method in brief: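 Compounds are pinned onto HCT-116 p53RE-bla cells and left 16 h at 37 C. Following the reporter FRET read, ATP is quantified by CellTiter-Glo luminescence after 30 min at room temperature.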
On the % scale 0 is the no-effect control and ±100 the full control effect.

CC(C)CCCCCCCOC(=O)c1ccccc1C(=O)OCCCCCCCC(C)C
inactive: Potency [1] | Potency [2] | Potency [3] | Potency [4] | Potency [5] | Potency [6] | Potency [7] | Potency [8] | Potency [9] | Potency [10] | Potency [11] | Potency [12] | Potency [13] | Potency [14] | Potency [15] | Potency [16] | Potency [17] | Potency [18] | Potency [19]

ClCCCN1CCN(c2cccc(Cl)c2)CC1
inactive: Potency [1] | Potency [2] | Potency [3] | Potency [4] | Potency [5] | Potency [6] | Potency [7] | Potency [8] | Potency [9] | Potency [20] | Potency [12] | Potency [13] | Potency [14] | Potency [15] | Potency [16] | Potency [19]

CC(=O)CN(CC(C)=O)N=O
inactive: Potency [1] | Potency [2] | Potency [3] | Potency [4] | Potency [5] | Potency [6] | Potency [7] | Potency [8] | Potency [9] | Potency [10] | Potency [11] | Potency [12] | Potency [13] | Potency [15] | Potency [16] | Potency [17] | Potency [18] | Potency [19]

CC(=O)OCC1=C(C(=O)O)N2C(=O)[C@@H](N)[C@H]2SC1
inactive: activity change, negative = cytotoxicity [1] 3.02% [at 19 µM] | activity, positive = activation [2] -4.57% [at 19 µM] | activity change [3] -1.33% [at 11.8 µM, hits give high values] | activation [4] -0.221% [at 15.8 µM] | activation [5] 1.18% [at 11.8 µM] | activation [6] 8.26% [at 13.5 µM] | activation [7] 0.252% [at 13.6 µM] | activity change, negative = cytotoxicity [8] -9.53% [at 13.5 µM] | activity change, negative = cytotoxicity [9] 0.524% [at 13.5 µM] | activation [10] 1.4% [at 13.5 µM] | activity, negative = inhibition [11] 10.6% [at 12.7 µM] | activation [12] 1.54% [at 15.9 µM] | activity, negative = inhibition [13] 7.63% [at 12.6 µM] | activation [14] 0.141% [at 15.8 µM] | activation [15] -2.32% [at 19 µM] | activity change, negative = inhibition [16] -7.18% [at 18.9 µM] | activity change, negative = inhibition [17] -0.292% [at 19 µM] | activation [18] 5.76% [at 19 µM] | activity change, negative = inhibition [19] 7.52% [at 18.9 µM]

c1ccc2c(c1)Sc1ccccc1N2CC1CN2CCC1CC2 (stereo not given)
active: Potency [1] 33.5 µM
inactive: Potency [2] | Potency [3] | Potency [4] | Potency [5] | Potency [6] | Potency [7] | Potency [8] | Potency [9] | Potency [20] | Potency [11] | Potency [13] | Potency [14] | Potency [17] | Potency [18] | Potency [19]

O=c1[nH]c(Cl)c(Cl)cc1Cl
inactive: Potency [1] | Potency [2] | Potency [3] | Potency [4] | Potency [5] | Potency [6] | Potency [7] | Potency [8] | Potency [9] | Potency [20] | Potency [11] | Potency [12] | Potency [13] | Potency [14] | Potency [17] | Potency [18] | Potency [19]
